Experimental data taken from article PMC7819943, “Rice protein-binding microarrays: a tool to detect cis-acting elements near promoter regions in rice”.
The full ranking holds about 68,000 sequences; the median of “fluorescence intensity (a.u.)” is about 9,100, and the highest 2% start at about 16,000. This is one part of a sample in which the highest values are shown more often than they occur.

target: OsWRKY34 (Oryza sativa, UniProt Q0JBA9 1-250); assay: protein-binding microarray (RPBM); PBS, 2% BSA, 51.3 ng/ul salmon testes DNA, 50 uM zinc acetate, 200 nM TF, 25 C, 1 h; high values mean tight binding; conditions: protein: recombinant; tags: N-terminal polyhistidine and DsRed monomer fusion (pET32a); label: CyDye5-dUTP incorporated in the synthesized complementary strand; 3' TTTTT single-stranded linker to array surface; dsDNA, one strand shown
Sequence (Q0JBA9 entry or part of it): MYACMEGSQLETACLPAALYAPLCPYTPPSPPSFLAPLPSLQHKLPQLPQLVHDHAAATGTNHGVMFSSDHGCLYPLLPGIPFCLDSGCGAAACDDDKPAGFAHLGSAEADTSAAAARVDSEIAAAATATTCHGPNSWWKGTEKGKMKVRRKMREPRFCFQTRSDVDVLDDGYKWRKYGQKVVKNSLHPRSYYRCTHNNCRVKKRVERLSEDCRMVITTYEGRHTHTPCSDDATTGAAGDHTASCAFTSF
In short: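 Binding signal is defined as the fluorescence intensity of each feature in arbitrary units, read on an Axon 4000B scanner. Transcription factors with N-terminal polyhistidine and DsRed fusions came from E. coli BL21-CodonPlus and were purified on Ni–NTA. They were incubated at 200 nM for 1 h at 25 °C on a custom Agilent array that had been made double-stranded with Cy5-dUTP, with 50 µM zinc acetate present, and the array was washed.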

With “AGGAGGCGCTACCTTCTATTCCTCACCGGCTCACCGCTATCGGAGTCACCTAGTGCAG” as the sequence, how does the binding signal read?
Its binding signal is 9700 fluorescence intensity (a.u.).

How did the binding signal turn out when “GGCTATCGGTGGGTGGGTGGGGTGTACTACTCCCCTATAACGGAGTCACCTAGTGCAG” was run?
Its binding signal is 22200 fluorescence intensity (a.u.).

With “AACTCTTTCTGCCCACTTCCTCAACCCATGCTTATCTACCCGGAGTCACCTAGTGCAG” as the sequence, how does the binding signal read?
The binding signal was 8240 fluorescence intensity (a.u.).

How did the binding signal turn out when “CCTACTTGTTGGCTTCTATCTCCTGTTAATTAATTTCTCACGGAGTCACCTAGTGCAG” was run?
Its binding signal is 8450 fluorescence intensity (a.u.).

Which binding signal does the source give for “CGTTGACTTTTTAGCACATGTTTGACCGTTCGTCTTATTCCGGAGTCACCTAGTGCAG” here?
Its binding signal is 29000 fluorescence intensity (a.u.).

Which binding signal does the source give for “CAGTTAGGGGTGGGCATTCGGTCAGACCGAAAAATTCGGTCGGAGTCACCTAGTGCAG” here?
Its binding signal is 15500 fluorescence intensity (a.u.).

How did the binding signal turn out when “CACCCTTCTTCTCACCCATTGACGGATGCCCTGGAGGTTTCGGAGTCACCTAGTGCAG” was run?
Its binding signal is 10400 fluorescence intensity (a.u.).

With “GTTAACTTTTTAGCACATGTTTGACCGTTCGTCTTATTCACGGAGTCACCTAGTGCAG” as the sequence, how does the binding signal read?
The binding signal was 12600 fluorescence intensity (a.u.).

“TACCTACTTTCTCATCTTAAGCAATCACTTCGACTTTAATCGGAGTCACCTAGTGCAG” was tested. Which binding signal did it give?
Its binding signal is 9820 fluorescence intensity (a.u.).

With “GCTTTTGAGTTGACAGCCACCGTTTTTAACCAACGCGCGACGGAGTCACCTAGTGCAG” as the sequence, how does the binding signal read?
Its binding signal is 8140 fluorescence intensity (a.u.).

With “TTTTTTCTGTTTGTCCTCCATATATGTCAGCTCTAAAAATCGGAGTCACCTAGTGCAG” as the sequence, how does the binding signal read?
Its binding signal is 9300 fluorescence intensity (a.u.).

“GTCTCACCGGAGCTCCGCCGCCGCCGCCGCCGTTTTCTCCCGGAGTCACCTAGTGCAG” was tested. Which binding signal did it give?
Its binding signal is 25700 fluorescence intensity (a.u.).

How did the binding signal turn out when “TATGCATCACCTCGTAATCCACAACTGACTTACCCTTTCTCGGAGTCACCTAGTGCAG” was run?
The binding signal was 12300 fluorescence intensity (a.u.).

“TGTTTTTGCTTCTCTTCCTTTTGCTGGAGCTTATTGGTTTCGGAGTCACCTAGTGCAG” was tested. Which binding signal did it give?
Its binding signal is 10100 fluorescence intensity (a.u.).

For “CGTTGACTTTTCTAAACATGTTTGACCGTTCGTCTTATTCCGGAGTCACCTAGTGCAG”, which binding signal is on record?
Its binding signal is 28400 fluorescence intensity (a.u.).

Which binding signal does the source give for “CGCTCCACATAGGCTAGGCCCATGTCCCTTAGAGGATCCTCGGAGTCACCTAGTGCAG” here?
The binding signal was 8380 fluorescence intensity (a.u.).

“CTCCGCCTCGCGCCGTTGTCGCCGTCGCCTCGCGCCGCCACGGAGTCACCTAGTGCAG” was tested. Which binding signal did it give?
Its binding signal is 10100 fluorescence intensity (a.u.).

For “CCGCCTCCTTTGACCCTACCAAAATTTACCGTTGACCATGCGGAGTCACCTAGTGCAG”, which binding signal is on record?
Its binding signal is 20000 fluorescence intensity (a.u.).

Which binding signal does the source give for “GCCGCCATCCCCACCATCGCCGTCGCCGTCGCCTCGCCTCCGGAGTCACCTAGTGCAG” here?
The binding signal was 13300 fluorescence intensity (a.u.).

For “AAATCTTGGGTTTATGTGGGCGACGATGTCGGTTTGGAAACGGAGTCACCTAGTGCAG”, which binding signal is on record?
Its binding signal is 8060 fluorescence intensity (a.u.).

“GGGGTGGCGGCGGCGGCTGCGCGCGGGCGGTGGCGCGGGGCGGAGTCACCTAGTGCAG” was tested. Which binding signal did it give?
The binding signal was 12000 fluorescence intensity (a.u.).

For “TCCCTAAAATTTTTCACCCTTTCACATTAAACGTTTAACACGGAGTCACCTAGTGCAG”, which binding signal is on record?
Its binding signal is 11400 fluorescence intensity (a.u.).

How did the binding signal turn out when “ACCATTAACTTTTTCTTAATTCGTTTCACTATTTTTTTAACGGAGTCACCTAGTGCAG” was run?
Its binding signal is 9500 fluorescence intensity (a.u.).

How did the binding signal turn out when “TTGACGCCGTTGACTTTTTAATACATGTTTGACCATTCGTCGGAGTCACCTAGTGCAG” was run?
The binding signal was 44300 fluorescence intensity (a.u.).

“TTTCCACCGTTTGGCGTTTGGGTAGGGTTGGGATGGGATGCGGAGTCACCTAGTGCAG” was tested. Which binding signal did it give?
Its binding signal is 17200 fluorescence intensity (a.u.).

How did the binding signal turn out when “ATCGCTGGCTTATCATACTCTATTATACCTGCTCTAAGGACGGAGTCACCTAGTGCAG” was run?
The binding signal was 10000 fluorescence intensity (a.u.).

How did the binding signal turn out when “CCGGGTTCCTGTTTTTTCAACGCATGCACACTTTAATCTACGGAGTCACCTAGTGCAG” was run?
Its binding signal is 9290 fluorescence intensity (a.u.).

With “CAAATTACTACTACCTCCGTCCCAAAATAATTGCATTTCTCGGAGTCACCTAGTGCAG” as the sequence, how does the binding signal read?
Its binding signal is 8950 fluorescence intensity (a.u.).

“TTGCAACGGATTTTACTGGGCTTATGGGCTTCTTTTATTGCGGAGTCACCTAGTGCAG” was tested. Which binding signal did it give?
The binding signal was 9700 fluorescence intensity (a.u.).
